Source: PubChem BioAssay (NCATS)
Results filed as inconclusive are left out. The source made the active and inactive calls. Calls follow the shape of the dose curve; as a rule, active = well fitted cell-killing curve with a large enough effect; inconclusive = small, poorly fitted or top-dose-only effect, or effect the other way; inactive = no such curve, though single readings can be large or run the other way.

Assays:
[1] = Quantitative High-Throughput drug screen in 47 multiple myeloma cell lines against the NCATS MIPE library collection: OCIMY1_PLB cell viability assay (AID 1918979); also: nearly all actives have a fitted effect of over 35% in size;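 as to viability: 100% = DMSO-only wells and 0% = cell-free media-only wells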
Method in brief: (§1)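 qHTS format: cells plated (500/well), pin-dosed with MIPE 4.0 compounds, kept 48 h at 37 °C. Readout was CellTiter-Glo luminescence, median RLU.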

[2] = Quantitative High-Throughput drug screen in 47 multiple myeloma cell lines against the NCATS MIPE library collection: MM1S_ATCC cell viability assay (AID 1918980); also: nearly all actives have a fitted effect of over 45% in size
Method in brief: as §1

[3] = Quantitative High-Throughput drug screen in 47 multiple myeloma cell lines against the NCATS MIPE library collection: MM1R_ATCC cell viability assay (AID 1918981); also: nearly all actives have a fitted effect of over 35% in size
Method in brief: as §1

[4] = Quantitative High-Throughput drug screen in 47 multiple myeloma cell lines against the NCATS MIPE library collection: LP1_DSMZ cell viability assay (AID 1918982); also: nearly all actives have a fitted effect of over 35% in size
Method in brief: as §1

[5] = Quantitative High-Throughput drug screen in 47 multiple myeloma cell lines against the NCATS MIPE library collection: KMS28PE_JCRB cell viability assay (AID 1918983); also: nearly all actives have a fitted effect of over 35% in size
Method in brief: as §1

[6] = Quantitative High-Throughput drug screen in 47 multiple myeloma cell lines against the NCATS MIPE library collection: L363_DSMZ cell viability assay (AID 1918984); also: nearly all actives have a fitted effect of over 40% in size
Method in brief: as §1

[7] = Quantitative High-Throughput drug screen in 47 multiple myeloma cell lines against the NCATS MIPE library collection: KMS34_JCRB cell viability assay (AID 1918985); also: nearly all actives have a fitted effect of over 40% in size
Method in brief: as §1

[8] = Quantitative High-Throughput drug screen in 47 multiple myeloma cell lines against the NCATS MIPE library collection: OCIMY5_PLB cell viability assay (AID 1918988); also: nearly all actives have a fitted effect of over 65% in size
Method in brief: as §1

[9] = Quantitative High-Throughput drug screen in 47 multiple myeloma cell lines against the NCATS MIPE library collection: OPM1_PLB cell viability assay (AID 1918989); also: nearly all actives have a fitted effect of over 40% in size
Method in brief: as §1

[10] = Quantitative High-Throughput drug screen in 47 multiple myeloma cell lines against the NCATS MIPE library collection: SKMM1_PLB cell viability assay (AID 1919863); conditions: SKMM1 myeloma viability, CellTiter-Glo ATP, 48 h; viability: hits give low values; also: nearly all actives have a fitted effect of over 35% in size
Method in brief: as §1

[11] = Quantitative High-Throughput drug screen in 47 multiple myeloma cell lines against the NCATS MIPE library collection: U266_ATCC cell viability assay (AID 1919864); also: nearly all actives have a fitted effect of over 35% in size;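 as to viability (% of DMSO control): 0% = media-only wells without cells and 100% = DMSO-only wells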
Method in brief: as §1

[12] = Quantitative High-Throughput drug screen in 47 multiple myeloma cell lines against the NCATS MIPE library collection: XG1_PLB cell viability assay (AID 1919866); also: nearly all actives have a fitted effect of over 35% in size
Method in brief: as §1

[13] = Quantitative High-Throughput drug screen in 47 multiple myeloma cell lines against the NCATS MIPE library collection: UTMC2_PLB cell viability assay (AID 1919868); conditions: CellTiter-Glo ATP luminescence, 48 h; viability (% of DMSO control): at 45.8 µM (top of the series); also: nearly all actives have a fitted effect of over 55% in size;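 as to viability (% of DMSO control): 100% = DMSO-only wells and 0% = media-only wells without cells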
Method in brief: as §1

[14] = Quantitative High-Throughput drug screen in 47 multiple myeloma cell lines against the NCATS MIPE library collection: PE2_PLB cell viability assay (AID 1919869); also: nearly all actives have a fitted effect of over 35% in size
Method in brief: as §1

[15] = Quantitative High-Throughput drug screen in 47 multiple myeloma cell lines against the NCATS MIPE library collection: PCM6_Riken cell viability assay (AID 1919870); also: nearly all actives have a fitted effect of over 30% in size
Method in brief: as §1

[16] = Quantitative High-Throughput drug screen in 47 multiple myeloma cell lines against the NCATS MIPE library collection: RPMI8226_ATCC cell viability assay (AID 1919871); also: nearly all actives have a fitted effect of over 30% in size
Method in brief: as §1

[17] = Quantitative High-Throughput drug screen in 47 multiple myeloma cell lines against the NCATS MIPE library collection: OPM2_DSMZ cell viability assay (AID 1919872); also: nearly all actives have a fitted effect of over 30% in size
Method in brief: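 qHTS of the MIPE 4.0 collection: 500 myeloma cells/well, 48 h drug exposure at 37C in 5% CO2, then CellTiter-Glo for 5 min at room temperature before luminescence reading.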

[18] = Quantitative High-Throughput drug screen in 47 multiple myeloma cell lines against the NCATS MIPE library collection: OCIMY7_PLB cell viability assay (AID 1918987); conditions: OCI-MY7 myeloma viability, CellTiter-Glo ATP, 48 h; viability (% of DMSO): at 45.8 µM (top of the series); also: nearly all actives have a fitted effect of over 65% in size
Method in brief: as §1

[19] = Quantitative High-Throughput drug screen in 47 multiple myeloma cell lines against the NCATS MIPE library collection: XG6_PLB cell viability assay (AID 1919865); also: nearly all actives have a fitted effect of over 40% in size
Method in brief: as §1

[20] = Quantitative High-Throughput drug screen in 47 multiple myeloma cell lines against the NCATS MIPE library collection: VP6_DJ cell viability assay (AID 1919867); also: nearly all actives have a fitted effect of over 40% in size
Method in brief: as §1
Potency is read from the fitted curve at half-maximal effect.

C[C@H](CCC(=O)O)[C@H]1CCC2C3C[C@H](O)[C@@H]4C[C@H](O)CC[C@]4(C)C3CC[C@@]21C (stereo partly specified)
active: Potency [12] 18700 nM
inactive: Potency [1] | Potency [2] | Potency [3] | Potency [4] | Potency [5] | Potency [6] | Potency [7] | Potency [8] | Potency [9] | viability [10] 96.1% | Potency [11] | Potency [13] | Potency [14] | Potency [15] | Potency [16] | Potency [17]

COc1cc(OC)cc(-c2ccc3ncc4ccc(=O)n(-c5ccc(N6CCNCC6)c(C(F)(F)F)c5)c4c3c2)c1
active: Potency [1] 14800 nM | Potency [2] 3320 nM | Potency [3] 4690 nM | Potency [4] 5900 nM | Potency [5] 5260 nM | Potency [6] 833 nM | Potency [7] 6620 nM | Potency [18] 1180 nM | Potency [9] 4690 nM | Potency [10] 13200 nM | Potency [11] 11800 nM | Potency [19] 833 nM | Potency [12] 526 nM | Potency [20] 2640 nM | Potency [14] 3320 nM | Potency [15] 3720 nM | Potency [16] 11800 nM | Potency [17] 8330 nM

O=c1ccn([C@@H]2O[C@H](CO)[C@H](O)[C@@H]2F)c(=O)[nH]1
inactive: Potency [1] | Potency [3] | Potency [4] | Potency [5] | Potency [6] | Potency [7] | Potency [9] | Potency [16] | Potency [17]
active: Potency [2] 5260 nM | Potency [11] 5900 nM | Potency [19] 7430 nM

C[C@H]1COc2c(N3CCN(C)CC3)c(F)cc3c(=O)c(C(=O)O)cn1c23
inactive: Potency [1] | Potency [2] | Potency [3] | Potency [4] | Potency [5] | Potency [6] | Potency [18] | Potency [8] | Potency [9] | Potency [11] | Potency [19] | Potency [12] | Potency [13] | Potency [14] | Potency [15] | Potency [16] | Potency [17]

COc1cccc2c1C(=O)c1c(O)c3c(c(O)c1C2=O)C[C@@](O)(C(C)=O)C[C@H]3O[C@H]1C[C@H](N)[C@H](O)[C@H](C)O1
active: Potency [1] 332 nM | Potency [2] 46.9 nM | Potency [3] 26.4 nM | Potency [4] 209 nM | Potency [5] 83.3 nM | Potency [6] 118 nM | Potency [18] 418 nM | Potency [8] 46.9 nM | Potency [9] 105 nM | Potency [10] 166 nM | Potency [11] 166 nM | Potency [19] 46.9 nM | Potency [12] 105 nM | Potency [20] 41.8 nM | Potency [14] 41.8 nM | Potency [15] 29.6 nM | Potency [16] 235 nM | Potency [17] 166 nM

C=CCNC1=C2C[C@@H](C)C[C@H](OC)[C@@H](O)[C@@H](C)C=C(C)[C@H](OC(N)=O)[C@@H](OC)C=CC=C(C)C(=O)NC(=CC1=O)C2=O
active: Potency [1] 1050 nM | Potency [2] 2350 nM | Potency [3] 1320 nM | Potency [4] 5900 nM | Potency [5] 418 nM | Potency [6] 26.4 nM | Potency [7] 235 nM | Potency [8] 526 nM | Potency [9] 1320 nM | Potency [10] 833 nM | Potency [11] 833 nM | Potency [19] 2640 nM | Potency [12] 662 nM | Potency [20] 264 nM | Potency [13] 1320 nM | Potency [14] 4180 nM | Potency [15] 1480 nM | Potency [16] 1050 nM | Potency [17] 2350 nM

C[C@H](NC(=O)C(C#N)=Cc1cccc(Br)n1)c1ccccc1
active: Potency [1] 7430 nM | Potency [2] 8330 nM | Potency [3] 2090 nM | Potency [4] 5900 nM | Potency [5] 3720 nM | Potency [6] 11800 nM | Potency [7] 7430 nM | Potency [18] 743 nM | Potency [8] 2640 nM | Potency [9] 2090 nM | Potency [10] 3720 nM | Potency [11] 6620 nM | Potency [19] 2350 nM | Potency [12] 2090 nM | Potency [20] 2350 nM | Potency [13] 3320 nM | Potency [14] 2640 nM | Potency [15] 2090 nM | Potency [16] 4180 nM | Potency [17] 7430 nM

CCN(CC)CCNC(=O)c1c(C)[nH]c(C=C2C(=O)Nc3ccc(F)cc32)c1C
active: Potency [1] 13600 nM | Potency [2] 4810 nM | Potency [3] 3030 nM | Potency [4] 30300 nM | Potency [5] 5400 nM | Potency [6] 540 nM | Potency [7] 6050 nM | Potency [18] 171 nM | Potency [8] 8550 nM | Potency [9] 1520 nM | Potency [10] 27000 nM | Potency [11] 3400 nM | Potency [19] 1710 nM | Potency [12] 3030 nM | Potency [20] 1520 nM | Potency [13] 540 nM | Potency [14] 2150 nM | Potency [15] 1520 nM | Potency [16] 10800 nM | Potency [17] 6050 nM
